# Entries with a potency or affinity are not part of this list. Calls of active or inactive are those of the source.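 Rule for the calls: active = cell killing whose fitted half-effect concentration is at most twice the top valid dose tested; inconclusive = flat curve with 30 to 70% killing, or a poor fit; inactive = effect in the rising direction, plus the rest.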
# Test: A549 cell cytotoxicity, dose response, cytotoxicity control, ATP luminescence, cherry-pick, set 2 (AID 1053124)
# Settings: A549 viability, ATP luminescence (CellTiter-Glo), 72 h; series mostly up to 26 µM
row,SMILES,outcome
1,C=Cc1ccc(Cn2c(C)c(C(=O)NCc3cccc(C)c3)sc2=O)cc1,inactive
2,Cc1cc(C)nc(SCC(=O)Nc2ccc(S(=O)(=O)Nc3onc(C)c3C)cc2)n1,inactive
3,Nc1ccc2nc(-c3ccccc3)cnc2c1,inactive
4,COC(=O)C1=CN(Cc2ccc(OC)c(OC)c2)C=C(C(=O)OC)C1c1cccc(F)c1,inactive
5,Clc1cccc(CN2CCN(Cc3nc(CCc4ccccc4)no3)CC2)c1,inactive
6,CCOc1ccc2nc(NCCCNS(=O)(=O)c3ccc(C)cc3)c(C#N)cc2c1,inactive
7,O=C(Nc1ccc(-c2ccco2)cc1)C1CCCN(Cc2ccco2)C1 (centres undefined),inactive
8,NC(=O)c1c(NC(=O)Cc2ccccc2)sc2c1CCN(Cc1ccccc1)C2,inactive
9,Cc1ccc(OCC(=O)NNc2c3ccccc3nc3ccccc23)cc1,inactive
10,COCc1cc(C)nc(SCC(=O)Oc2ccc(Cl)cc2)c1C#N,inactive
11,CCOC(=O)c1cc(-c2ccccc2)sc1NC(=O)CSc1nnc(N)s1,inactive
12,O=c1[nH]c2ccccc2nc1/C=C/c1ccccc1,inactive
13,COc1ccc(Cn2nnnc2C(CC(C)C)N2CCC(C(N)=O)CC2)cc1 (centres undefined),inactive
14,COc1ccc(NC(=O)C2CCC(CNS(=O)(=O)c3cccs3)CC2)cc1 (centres undefined),inactive
15,CCCOc1ccc(NC(=O)c2c(-c3ccccc3)noc2C)cc1,inactive
16,CN1CCc2c(sc(NC(=O)C3CCCCC3)c2C(N)=O)C1,inactive
17,CCN(c1ccccc1)S(=O)(=O)c1ccc(OC)c(NC(=O)CN(C)C)c1,inactive
18,Cc1c(O)ccc2cc(S(=O)(=O)c3ccccc3)c(=O)oc12,inactive
19,CSC1=NSC2=NC(=O)/C(=C/c3coc4ccc(O)cc4c3=O)C(=N)N12,inactive
20,Cc1cccn2c(=O)c3cc(C(=O)NCC4CCCO4)c(=N)n(CC4CCCO4)c3nc12 (centres undefined),inactive

row,SMILES,outcome
1,CCOC(=O)C1CCCN(CCCc2ccccc2)C1 (centres undefined),inactive
2,CC(C)(C)[C@H]1CCC(=O)N([C@H](CSc2ccccc2)Cc2ccccc2)CC1,inactive
3,O=C(O)c1cccc(Nc2nc(-c3cc4ccccc4oc3=O)cs2)c1,inactive
4,Cc1c(Nc2c3ccccc3nc3ccccc23)c(=O)n(-c2ccccc2)n1C,inactive
5,Cc1ccc(O)c(NC(=S)NC(=O)COc2ccc(Br)cc2)c1,inactive
6,Cn1cnc(S(=O)(=O)Nc2ccc(OC(F)(F)F)cc2)c1,inactive
7,Cc1ccc2c(c1)-c1c(cnn1CC(=O)Nc1ccccc1N1CCN(C)CC1)CO2,inactive
8,Cc1noc(C)c1S(=O)(=O)N(CC(=O)N1CCCCCC1)c1ccc(C(C)C)cc1,inactive
9,COc1ccc(CCN=C(N)NS(=O)(=O)c2ccc(F)cc2)cc1,inactive
10,CCCCN(CCCC)CC(O)Cn1c2ccccc2c(=O)c2ccccc21 (centres undefined),inactive
11,COc1cc(C(=O)NCCCNc2nc3c(C)cc(C)cc3cc2C#N)cc(OC)c1OC,inactive
12,CC(C)C(=O)Nc1sc2c(c1C(N)=O)CCN(Cc1ccccc1)C2,inactive
13,CCn1c2ccccc2c(=O)c2ccccc21,inactive
14,Cc1cccn2c(=O)c3cc(C(=O)NC(C)c4ccccc4)c(=N)n(CCCn4ccnc4)c3nc12 (centres undefined),inactive
15,CCc1nc(SCC(=O)c2ccccc2)c2ccccc2n1,inactive
16,COc1c(Cl)cc(-c2noc(C)c2C(=O)NCc2ccc3c(c2)OCO3)cc1Cl,inactive
17,CCC(C)n1c(=N)c(C#N)cc2c(=O)n3cc(C)ccc3nc21 (centres undefined),inactive
18,CC(C)N1CCc2c(sc(NC(=O)Cc3ccccc3)c2C#N)C1,inactive
19,COCCCn1c(=N)c(C(=O)NC2CCCCC2)cc2c(=O)n3ccccc3nc21,inactive

# Source: PubChem BioAssay AID1053124 (Broad Institute, 2014)
